# High-throughput results: PubChem, National Center for Advancing Translational Sciences (NCATS)
# Shown are actives, neighbours in structure and some others; about 12% of the full set was active somewhere.
# Sm TGR block: qHTS Assay for the Inhibitors of Schistosoma Mansoni Peroxiredoxins. purified TGR, DTNB reduction, TNB absorbance 405 nm. Potency, µM (highest dose often 114 µM), inactives show at the highest dose activity change, negative = inhibition, hits mostly inhibitors. 3% of 360,000 active. AID 485364, 2010; active means well fitted inhibition curve with a large enough effect; inconclusive means small, poorly fitted or top-dose-only effect; inactive means no such curve, though single readings can be large or run the other way; further: potency means the concentration at half of the fitted maximal effect; on the % scale 0 is the no-effect control and ±100 the full control effect; nearly all actives have a fitted effect of over 60% in size
#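 First, TGR (20 nM dispensed) and NADPH were mixed with compound. Second, a 15 min room-temperature incubation followed. Third, further NADPH and then DTNB were added to start the reaction. Finally, TNB absorbance was monitored kinetically.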
# FMDV antiviral: High Throughput Screening for Foot and Mouth Disease Virus Antivirals | FMDV antiviral cell-based qHTS | Potency, µM (titrated, usually from 57.9 µM), for inactives: top-dose activity change, negative = inhibition, most hits filed as inhibitors | 1.2% of 410,000 active | AID 1159524, 2015; calls by dose curve; tested in HEK293T cells; further: read-out not given here; potency means the concentration at half of the fitted maximal effect; on the % scale 0 is the no-effect control and ±100 the full control effect; nearly all actives have a fitted effect of over 45% in size
# Shiga toxin inh: A qHTS for Small Molecule Inhibitors of Shiga Toxin; Vero cells, Shiga toxin protein synthesis inhibition reporter; inhibition, % at 38.7 µM; 9.2% of 290,000 active; in the data active means inhibition mostly above about 28%, no sharp cut-off; inactive means mostly below about 43%; further: 0% is about no effect
# CHX counter: Cycloheximide Counterscreen for Small Molecule Inhibitors of Shiga Toxin | cell reporter, cycloheximide protein synthesis inhibition counterscreen | max response, % | 12% of 300,000 active; in the data active means max response mostly above about 13%, no sharp cut-off; inactive means mostly below about 14%; further: read at 38.3 µM for the half of the compounds with a filed dose; 0% is about no effect
# * = called active by the depositor; u = inconclusive; x = not tested or not shown; + = active, no number.
SMILES,Sm TGR block,FMDV antiviral,Shiga toxin inh,CHX counter
CCCCCN1C(C(=O)c2ccccc2)=C(NC(=O)c2ccccc2Cl)c2ccccc2S1(=O)=O,3%,-12%,x,x
CCOc1cccc(C(=O)NC(=S)Nc2ccccc2)c1,40µM*,17%,141*,104*
CCc1ccc(NC(=O)CN2C(C(=O)OC)=C(c3ccccc3)c3ccccc3S2(=O)=O)cc1,12%,-17%,x,x
O=C(c1cnc(N2CCCCC2)c2ccccc12)N1CCN(c2ccccc2F)CC1,0%,-4%,x,x
CN(Cc1ccc(N(C)C)cc1)C(=O)c1cc2ccccc2o1,-12%,41%,68*,28*
COc1cc(N2CCOCC2)ccc1C=C(C#N)C#N,x,24%,-8,-5
CC(C)(C)C(=O)NC1(C(F)(F)F)C(=O)Nc2c1c(=O)[nH]c(=O)n2-c1ccccc1 (stereo not given),u,-10%,x,x
CN(C)C=NC(=O)c1cc(C(=O)c2ccccc2Cl)c[nH]1,7%,-10%,13,0
CC(=O)c1c(C)[nH]c(C(=O)OCC(=O)N2CCc3ccccc32)c1C,-4%,46%,33,24*
CCc1ccc(CNC(=O)c2sc3ncccc3c2-n2c(C)ccc2C)cc1,-2%,0%,x,x
CCN(C(=O)COC(=O)/C=C/c1ccc(C)o1)c1c(N)n(Cc2ccccc2)c(=O)[nH]c1=O,18µM*,-6%,x,x
Cc1cccc(-n2c(=O)c3c(c4cc(C)ccc4n3C)n(CC(=O)Nc3ccc(C)cc3C)c2=O)c1,26%,-8%,x,x
Cc1ccn(CCC(=O)N2CCc3ccccc32)n1,5%,25%,26,25*
Cc1ccc(-c2cc(N)n(-c3ccccc3)n2)cc1,2%,52%,80*,66*
N/C(Cc1ccc(Cl)cc1)=N\OC(=O)C1CCCCC1,-15%,27%,69*,53*
CCN(CC)c1ccc2cc(-c3nnc(-c4cccc(Cl)c4)o3)c(=O)oc2c1,3%,36%,x,x
O=C(c1cc2ccccc2oc1=O)N1CCCN(C(=O)c2cc3ccccc3oc2=O)CC1,x,-14%,x,x
O=C(CSc1nccn1-c1ncc(C(F)(F)F)cc1Cl)c1ccc(Cl)cc1,-11%,0%,+,47*
CC(C)CN=CC1=C(O)c2ccccc2C1=O,0%,7%,72*,37*
CCOc1ccc(CCNC(=O)c2ccc3c(c2)c(C)c(C)n3C)cc1,-9%,-3%,x,x
CN1CCCC2(CCN(C(=O)c3cccc(F)c3)CC2)C1,x,-14%,x,x
CC1CCCc2sc3nc(NCc4ccco4)n4ncnc4c3c21 (stereo not given),u,-1%,55,24*
CCc1cc2c(=O)n(Cc3ccco3)c(SCc3c(C)noc3C)nc2s1,11µM*,-21%,42*,12*
Cn1nccc1C(=O)N/N=C/c1c(O)ccc2ccccc12,-22%,46%,47*,28*
CC(C)(C)CN1CCNC[C@H]1Cc1cccc2ccccc12,22µM*,-14%,x,x
SMILES,Sm TGR block,FMDV antiviral,Shiga toxin inh,CHX counter
C=CCc1ccc(OC(=O)c2ccccc2)c(OC)c1,-3%,38%,22,24*
COc1ccccc1CNC(=O)C(=O)NCC(c1cccs1)S(=O)(=O)c1ccccc1 (stereo not given),-9%,u,x,x
CC(=O)c1ccc(NC(=O)Cn2c(=O)oc3cc(S(=O)(=O)N4CCCCC4)ccc32)cc1,2%,3%,x,x
Fc1ccc(NC(=S)N2CCc3ccccc3C2)c(F)c1,4%,37%,67*,32*
N#C/C(=C\N1CCOCC1)c1ccccc1,-2%,x,51,14
C/C(=C\C(=S)Nc1ccccc1)Nc1ccc2ccccc2c1,-16%,20%,143*,74*
COc1ccc2[nH]cc(CCNc3ncncc3-c3ccc4c(c3)OCO4)c2c1,x,20µM*,x,x
Cc1nn(C)c2c1c(-c1ccccc1)cc(=O)n2C(C)C(=O)NCc1ccc(F)cc1 (stereo not given),6%,-16%,x,x
O=C(c1ccc2c(c1)OCCCO2)c1cccs1,-25%,31%,44*,31*
CCn1cc2nc(SCc3cccc(C(F)(F)F)c3)n(Cc3ccc(Cl)cc3)c(=O)c2n1,21%,u,x,x
Cn1cc(CNCc2cnc3ccccn23)c(-c2ccc(Oc3ccccc3)cc2)n1,17%,-11%,-6,-1
COc1ccccc1CNC(=O)CCN1C(=O)c2ccccc2C1=O,-23%,7%,-5,-2
CC(C)c1ccc(OCc2ccc(C(=O)N3CCN(c4ccccn4)CC3)cc2)cc1,7%,u,170,30*
COc1cccc(-c2cc(C(=O)NCC3CCCO3)c3cc(C)cc(C)c3n2)c1 (stereo not given),17%,7%,15,12*
N#Cc1cccc(NC(=O)C2CCN(S(=O)(=O)c3ccc4c(c3)CCCN4C(=O)C3CCC3)CC2)c1,1%,u,x,x
O=C(O)c1cccc(NC2=C(n3nnc4ccccc43)C(=O)c3ccccc3C2=O)c1,45µM*,-14%,6,-1
CC(=O)C1=C(c2ccccc2)NC(=O)NC1c1ccc(O)c(O)c1 (stereo not given),16µM*,-12%,-2,8
CSc1nsc(SCC(=O)Nc2ccc(C(C)=O)cc2)n1,8%,39%,72*,47*
O=C(Cn1nc(-c2ccco2)ccc1=O)Nc1ccc(Cl)c(Cl)c1,7.1µM*,37%,-5,5
COc1ccc(C2=NC(C)(C)N(CC(=O)Nc3ccc(F)c(F)c3)C2=O)cc1,5%,-21%,x,x
Cc1ccc(S(=O)(=O)C(CNS(=O)(=O)c2ccc(F)c(C(F)(F)F)c2)c2ccco2)cc1 (stereo not given),0.32µM*,59%,x,x
COc1cccc(C(C)N(C)Cc2nc(COc3ccccc3)no2)c1 (stereo not given),-29%,-25%,25,-4
O=C(NNc1nc2ccccc2o1)c1ccccc1,8%,u,56*,30*
CCN1C(=O)/C(=C2\C=Cc3ccccc3N2CC)SC1=S,4%,38%,31,20
COc1ccc(C)cc1S(=O)(=O)Nc1cccc(-c2ccc(N3CCCCCC3)nn2)c1,-18%,8%,27,20*
SMILES,Sm TGR block,FMDV antiviral,Shiga toxin inh,CHX counter
Cc1cnc(NC(=O)c2ccc3ncsc3c2)s1,9%,18%,x,x
O=C(Nc1ccc(Cl)cc1C(=O)O)c1ccc2c(c1)C(=O)N(Cc1ccco1)C2=O,50µM*,-4%,-4,-4
CCOC(=O)N1CCC(N(C(=O)Nc2ccccc2)C(C)CC)CC1 (stereo not given),-1%,x,17,-3
CCOc1ccc2cc(-c3nnc(Nc4ccc(C)cc4)s3)c(=O)oc2c1,0%,-16%,x,x
COc1ccc(-c2ccc3c(N)c(C(=O)Nc4cccc(C)c4)sc3n2)cc1,4%,24%,17,43*
CC(Cc1ccsc1)NC(=O)CCc1nnc(COc2ccccc2)o1 (stereo not given),0%,15%,18,19*
CC(NC(=O)c1ccccc1Cl)C1COc2ccccc2O1 (stereo not given),1%,46%,51*,31*
CC(=O)c1cccc(Nc2nc(=O)c3cccnc3s2)c1,-3%,39%,6,6
